AmpC no deterg: AmpC beta-lactamase inhibition without detergent; P00811; AmpC nitrocefin hydrolysis, absorbance 480 nm, 0.0001% Triton; Potency, µM (top dose mostly 57.1 µM), actives largely listed as inhibitors; 330,000 compounds, 0.52% hits; also: nearly all actives have a fitted effect of over 20% in size
Target sequence (P00811 whole entry, looked up): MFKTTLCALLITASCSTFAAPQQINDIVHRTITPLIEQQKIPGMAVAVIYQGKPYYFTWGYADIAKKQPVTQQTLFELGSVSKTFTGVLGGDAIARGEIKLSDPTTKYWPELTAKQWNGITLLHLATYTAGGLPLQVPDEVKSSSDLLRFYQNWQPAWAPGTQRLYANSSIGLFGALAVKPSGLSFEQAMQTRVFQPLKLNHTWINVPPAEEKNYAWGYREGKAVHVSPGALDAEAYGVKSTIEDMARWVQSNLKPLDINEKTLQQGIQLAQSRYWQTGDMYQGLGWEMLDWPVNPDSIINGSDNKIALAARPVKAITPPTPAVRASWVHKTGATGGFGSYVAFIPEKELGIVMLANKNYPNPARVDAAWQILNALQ
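20 mM phosphate pH 7.0 + 0.01% (detergent screen) or 0.0001% Triton X-100; 5.3 nM AmpC reagent; cpd preinc 15 min RT; nitrocefin (800 uM stock) to start; A480 q20 s × 4 min; Activity was normalised to no-enzyme and no-compound control wells.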
AMA1 RON2 block: AMA1-RON2 (P. falciparum) interaction inhibition. 360,000 compounds, 0.2% hits. AID 720542. Potency, µM (series often up to 58.2 µM), hits mostly inhibitors. AlphaScreen AMA1-biotinylated RON2 peptide binding; also: nearly all actives have a fitted effect of over 45% in size
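AMA1 (3D7) with his tag at 25 nM final met compounds first, then biotinylated RON2 peptide at 25 nM; detection used donor plus acceptor beads, 10 µg/mL apiece, read by AlphaScreen after 30 min at room temperature.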
AmpC inh detg: AmpC beta-lactamase inhibition with detergent present; Potency, µM (doses to about 114 µM), usual class: inhibitors; 370,000 compounds, 0.041% hits; P00811; AmpC hydrolysis of nitrocefin, absorbance 480 nm, 0.01% Triton; also: nearly all actives have a fitted effect of over 25% in size
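20 mM phosphate pH 7.0 + 0.01% (detergent screen) or 0.0001% Triton X-100; 5.3 nM AmpC reagent; cpd preinc 15 min RT; nitrocefin (800 uM stock) to start; A480 q20 s × 4 min; Activity was normalised to no-enzyme and no-compound control wells.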
Sm TGR block: S. mansoni TGR enzyme inhibition; Q962Y6; purified TGR, DTNB reduction, TNB absorbance 405 nm; Potency, µM (series often up to 114 µM), most hits filed as inhibitors; 360,000 compounds, 3% hits; also: nearly all actives have a fitted effect of over 60% in size
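TGR 20 nM + NADPH 100 uM (dispensed conc.), cpd preinc 15 min RT; start with NADPH (500 uM addition) then DTNB (15 mM addition). Kinetic TNB absorbance, 405 nm filter. Four-parameter Hill fit across titration.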
FMDV antiviral: antivirals against foot and mouth disease virus; FMDV antiviral cell-based qHTS; Potency, µM (highest dose often 57.9 µM), actives largely listed as inhibitors; 410,000 compounds, 1.2% hits; calls by dose curve; tested in HEK293T cells; also: read-out not given here; nearly all actives have a fitted effect of over 45% in size
Large screens that a line does not name were inactive. Compounds with a hit are over-represented: about 4.1% of the library has one in this group of screens. Unless noted, calls follow the shape of the dose curve; as a rule, active = well fitted curve in the direction sought with a large enough effect; inconclusive = small, poorly fitted or top-dose-only effect, or another doubt; inactive = no such curve, though single readings can be large; an effect the other way counts as inactive or inconclusive.

CN(C)CCCN1c2ccc(O)cc2Sc2ccc(Cl)cc21	AMA1 RON2 block 20µM (no result: AmpC no deterg, AmpC inh detg, Sm TGR block)
C=CCn1c(=O)[nH]c2cc(C(=O)N3CCN(c4ccc(C(C)=O)cc4)CC3)ccc2c1=O	AmpC inh detg inconclusive, FMDV antiviral 14µM
COc1cccc(Nc2nc3ccccc3c(=O)[nH]2)c1	AmpC no deterg 10µM
COc1ccc(C(=O)N2CCN(Cc3cc(OC)c(O)c(OC)c3)CC2)cc1OC	Sm TGR block 8.9µM (no result: FMDV antiviral)
CCN1C(=O)[C@H]2[C@@H](c3ccc(-c4cccc(Cl)c4)c(OC)c3)N[C@@](Cc3ccccc3)(C(=O)OC)[C@H]2C1=O	AmpC inh detg inconclusive, Sm TGR block 28.2µM
Cn1c(O)c(C(=Nc2ccccc2)SCc2ccc(Cl)cc2)c(=O)n(C)c1=O	Sm TGR block 20µM
O=C(COC(=O)c1ccc(O)cc1)Nc1cccc(S(=O)(=O)N2CCCCC2)c1	AmpC no deterg 8.9µM
O=C(COc1ccc(S(=O)(=O)N2CCCC2)cc1)N1CCCCC1	none
O=C1/C(=C\c2ccco2)NC(=S)N1c1ccccc1	none
O=C(CC1SC(N2CCOCC2)=NC1=O)Nc1ccccc1Cl (stereo not drawn)	Sm TGR block 44.7µM
Cc1cn(C)c(CC(=O)Nc2cccc(Cl)c2C)c1C(=O)O	none (no result: AmpC no deterg, AMA1 RON2 block)
CCOc1cc(/C=C2/N=C(C)C(C(=O)OC)=C2O)ccc1O	none
CC(C)c1cc(CN2CCN(CCC#N)CC2)cc(C(C)C)c1O	Sm TGR block 22µM
CN1CCCC(CN(C)C(=O)c2cnn(-c3nccc(-c4ccccc4C(F)(F)F)n3)c2C2CC2)C1 (stereo not drawn)	none (no result: AmpC no deterg, AMA1 RON2 block, AmpC inh detg, Sm TGR block)
CCN(CC)CCCN1C=C2C(=O)C(C)(OC(=O)C3CCCC3)C(=O)C=C2C=C1c1ccsc1 (stereo not drawn)	Sm TGR block 50µM
CC1=NN(c2ccccc2)C(=O)/C1=C/c1c(O)[nH]c(=S)[nH]c1=O	Sm TGR block 8.91µM, FMDV antiviral inconclusive
CCOCCCN(Cc1ccco1)S(=O)(=O)c1cc2c(cc1C)NC(=O)CO2	none (no result: AmpC no deterg, AMA1 RON2 block)
CC(C)CNC(=O)c1cccc(NC(=O)c2ccc(Cl)c([N+](=O)[O-])c2)c1	FMDV antiviral 28µM
CC(=O)N1CCCc2ccc(NC(=O)c3ccc(OC(C)C)cc3)cc21	FMDV antiviral 11.2µM (no result: AmpC no deterg, AMA1 RON2 block)
COc1ccc(C(=O)NCC23C=CC(O2)C2C(=O)N(Cc4ccccc4)C(=O)C23)cc1 (stereo not drawn)	AmpC inh detg inconclusive, Sm TGR block 3.5µM, FMDV antiviral inconclusive
Cc1nc2cnc(Oc3ccccc3)nc2n(CCc2ccccc2)c1=O	none (no result: AmpC no deterg, AMA1 RON2 block, AmpC inh detg, Sm TGR block)
Cn1c(/C(C#N)=C/c2ccc(-c3ccc(S(N)(=O)=O)cc3)o2)nc2ccccc21	AmpC no deterg 20µM
CC(C)(C)NC(=O)COC(=O)c1ccccc1Oc1ccccc1	none
Cc1ccc(-n2nc(CO)c(C(=O)NCc3ccccn3)n2)cc1	none (no result: AmpC no deterg, AMA1 RON2 block)
O=C(Cn1nnc(-c2ccccc2)n1)Nc1cccc(S(=O)(=O)N2CCOCC2)c1	AmpC no deterg 18µM
Cc1ccc(-n2c(=O)c3c(C)c(C(=O)N(C)C)sc3n(CC(=O)C(C)(C)C)c2=O)cc1C	none (no result: AmpC no deterg, AMA1 RON2 block)
COc1ccc(CCn2c(SCC(=O)Nc3cc(C)on3)nc3ccsc3c2=O)cc1OC	AmpC no deterg 0.316µM
Cc1ccc(OC(C)C(=O)N2CCN(CCc3ccncc3)CC2)cc1C (stereo not drawn)	none (no result: AmpC no deterg, AMA1 RON2 block)
COc1cc(/C=C/C(=O)c2ccc3c(c2)OCCO3)cc(OC)c1OC	FMDV antiviral inconclusive
COc1ccc(/C=C/C(=O)c2ccc(O)cc2)cc1COc1ccc(F)cc1	AmpC no deterg 11.2µM (no result: FMDV antiviral)
CNc1oc(-c2ccccc2)nc1S(=O)(=O)c1ccc(C)cc1	none
CCOC(=O)C1=C(Cc2ccc(Cl)cc2)C(=O)c2ccccc2C1=O	AMA1 RON2 block inconclusive, Sm TGR block 3.5µM, FMDV antiviral inconclusive
Cc1cccc(NC(=O)CSc2nc(-c3cccs3)cc(C(F)(F)F)c2C#N)c1	none (no result: AmpC no deterg, AMA1 RON2 block)
CCC(Sc1nc2ncccc2[nH]1)C(=O)Nc1ccccc1F (stereo not drawn)	none (no result: AmpC no deterg, AMA1 RON2 block)
Cc1cc(=O)oc2cc(NC(=O)C(CCCCN)NC(=O)C(CC3CCCCC3)NC(=O)OCC3c4ccccc4-c4ccccc43)ccc12 (stereo not drawn)	none (no result: AmpC no deterg, AMA1 RON2 block, AmpC inh detg, Sm TGR block)
CC(C)CCNC(=O)CCCOc1cc(=O)n(C)c2ccccc12	none
O=C(COC(=O)CCS(=O)(=O)c1ccccc1)Nc1ccccc1	Sm TGR block 8.9µM
O=C(CCN1C(=O)/C(=C/c2ccc(F)cc2)SC1=S)NC1C=CS(=O)(=O)C1 (stereo not drawn)	none
Cc1c(Cl)cccc1NC(=O)Cn1c(=O)n(Cc2ccco2)c(=O)c2oc3ccccc3c21	FMDV antiviral inconclusive (no result: AmpC no deterg, AMA1 RON2 block)
CCOC(=O)C1CCN(C(c2cccnc2)c2c(NC(=O)c3ccco3)sc(C)c2C)CC1 (stereo not drawn)	Sm TGR block 7.94µM, FMDV antiviral 25.1µM
CCN(c1ccccc1)S(=O)(=O)c1c(-c2ccc(C)cc2)csc1C(=O)OC	none (no result: AmpC no deterg, AMA1 RON2 block)
O=C(NCC(c1ccco1)S(=O)(=O)c1cccs1)c1c(F)cccc1F (stereo not drawn)	Sm TGR block 0.708µM (no result: AmpC no deterg, AMA1 RON2 block)
CCCCOc1ccc(C(=O)Nc2ccc3c(c2)N(C(C)=O)CCC3)cc1	AmpC inh detg inconclusive, FMDV antiviral 3.16µM (no result: AmpC no deterg, AMA1 RON2 block)
COc1ccc(Br)cc1/C=N/Nc1cccc(C(=O)O)c1	none
COc1ccc(CCNC(=O)c2ccc3c(c2)OCCO3)cc1	none
CC(C)c1ccc(NC(=O)CSc2nc(=O)[nH]c3c2CCCC3)cc1	AmpC no deterg 35.5µM
COc1ccc(-n2ncc3c(NCc4ccco4)ncnc32)cc1	Sm TGR block 50µM
O=C(O)c1cccc(N/N=C/c2cccnc2)c1	FMDV antiviral 13µM
CN1CCN(c2nc3c(c(=O)n(C)c(=O)n3C)n2CC(N)=O)CC1	AmpC inh detg 32µM (no result: FMDV antiviral)
COc1ccc(Cl)cc1C(=O)NCc1nc(-c2cccc(C)c2)no1	none (no result: AmpC no deterg, AMA1 RON2 block)
COc1cccc(OCC(O)CN2CCN(c3ccc(F)cc3)CC2)c1 (stereo not drawn)	none
CCn1c(C)cc(C(=O)COC(=O)c2ccccc2[N+](=O)[O-])c1C	FMDV antiviral 5.6µM (no result: AmpC inh detg, Sm TGR block)
O=C(c1ccc(-c2ccc(Cl)cc2)o1)N1CCN(c2ccc([N+](=O)[O-])cc2Cl)CC1	none
Cc1ccc2cc3cc(C(=O)N4CCN(C(=O)c5ccco5)CC4)sc3nc2c1	Sm TGR block 44.7µM
COc1ccc(Cn2ccc3nc(C)c(C(=O)N4CCN(c5cccc(OC)c5)CC4)cc3c2=O)cc1	FMDV antiviral inconclusive (no result: AmpC no deterg, AMA1 RON2 block)
CN(C)C=Nc1nc2ccccc2nc1N1CCCC1	Sm TGR block 40µM

Source: PubChem (National Center for Advancing Translational Sciences (NCATS))
